Pf growth 96h – inhibits malaria parasite growth, 96 h; AID 504834; 6.9% of 320,000 active; Potency, µM (series often up to 28.7 µM), without a hit: top-dose activity change, negative = inhibition, most hits filed as inhibitors; P. falciparum luciferase reporter growth, 96 h
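Delayed-death screen, second-generation endpoint: infected erythrocytes, 2% hematocrit, 0.05% parasitemia final; 96 hours at 37 C, 5% CO2; luciferase detection reagent; luminescence decrease equals reduced growth.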
AmpC inh no detg – blocks E. coli AmpC beta-lactamase in detergent-free assay; P00811; AmpC nitrocefin hydrolysis, absorbance 480 nm, 0.0001% Triton; Potency, µM (titrated, usually from 57.1 µM), for the others: at the highest dose activity change, negative = inhibition, most hits filed as inhibitors; 0.52% of 330,000 active; AID 485341;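 note: plate controls were no compound for no effect and no enzyme for full effect; nearly all actives have a fitted effect of over 20% in size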
Target sequence (P00811 whole entry, looked up): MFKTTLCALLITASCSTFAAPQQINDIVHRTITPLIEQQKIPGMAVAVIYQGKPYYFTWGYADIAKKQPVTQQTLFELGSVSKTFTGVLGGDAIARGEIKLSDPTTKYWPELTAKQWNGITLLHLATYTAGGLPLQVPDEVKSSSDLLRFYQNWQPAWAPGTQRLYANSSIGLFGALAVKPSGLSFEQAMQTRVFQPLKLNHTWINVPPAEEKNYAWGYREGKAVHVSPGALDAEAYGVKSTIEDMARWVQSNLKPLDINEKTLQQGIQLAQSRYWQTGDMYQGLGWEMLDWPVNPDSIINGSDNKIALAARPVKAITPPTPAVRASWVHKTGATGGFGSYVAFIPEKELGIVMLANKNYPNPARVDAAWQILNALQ
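AmpC (5.3 nM in the dispensed reagent) in 20 mM phosphate pH 7.0 with 0.01% (detergent screen) or 0.0001% Triton X-100 was preincubated with compounds for 15 min at room temperature. Nitrocefin was then added from an 800 uM solution, and hydrolysis was followed at 480 nm.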
AmpC inh detg – AmpC beta-lactamase inhibition with detergent present; P00811; AmpC hydrolysis of nitrocefin, absorbance 480 nm, 0.01% Triton; Potency, µM (doses to about 114 µM), for inactives: top-dose activity change, negative = inhibition, usual class: inhibitors; 0.041% of 370,000 active;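 note: 0% = no-compound wells and -100% = no-enzyme wells; nearly all actives have a fitted effect of over 25% in size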
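20 mM phosphate pH 7.0 + 0.01% (detergent screen) or 0.0001% Triton X-100; 5.3 nM AmpC reagent; cpd preinc 15 min RT; nitrocefin (800 uM stock) to start; A480 q20 s × 4 min; Activity was normalised to no-enzyme and no-compound control wells.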
AMA1 RON2 block – inhibitors of Plasmodium falciparum AMA1-RON2 interaction; AlphaScreen AMA1-biotinylated RON2 peptide binding; Potency, µM (titrated, usually from 58.2 µM), for inactives: top-dose activity change, negative = inhibition, usual class: inhibitors; 0.2% of 360,000 active;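 note: 0% = vehicle wells and -100% = peptide control; nearly all actives have a fitted effect of over 45% in size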
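AMA1 (3D7) with his tag at 25 nM final met compounds first, then biotinylated RON2 peptide at 25 nM; detection used donor plus acceptor beads, 10 µg/mL apiece, read by AlphaScreen after 30 min at room temperature.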
Pf growth 48h – P. falciparum growth inhibition at 48 hours (one generation); P. falciparum luciferase growth in erythrocytes, 48 h; Potency, µM (highest dose often 28.7 µM), inactives show at the top dose activity change, negative = inhibition, usual class: inhibitors; 5.9% of 310,000 active; AID 504832
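Compounds are pin-transferred into medium, infected erythrocytes (2% hematocrit, 0.1% parasitemia final) are added, and plates sit one parasite generation at 37 C in 5% CO2. Detection reagent is then added and luminescence measured.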
HCV inh – inhibitors of hepatitis C virus infection; Potency, µM (top dose mostly 41.8 µM), inactives show at the top dose activity change, negative = inhibition, hits mostly inhibitors; 3.4% of 340,000 active; Huh7.5.1 HCVcc-Cre infection, luciferase reporter, 44 h; AID 651820
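Compounds are dispensed onto cells plated 4 h earlier at 1,000 per well, with HCVcc-Cre virus (about 0.5 moi) added next. Following 44 h of culture, luminescent signal is measured for 15 sec after 15 min with substrate at room temperature.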
Numbers without * were called inactive; ? = inconclusive; . = not tested or not shown; [ ] = another dose, or the depositor's remark. Sampled rows, rich in hits. Any-hit rate of the full collection: about 11%. Calls come from the whole dose curve; as a rule, active = well fitted curve in the direction sought with a large enough effect; inconclusive = small, poorly fitted or top-dose-only effect, or another doubt; inactive = no such curve, though single readings can be large; an effect the other way counts as inactive or inconclusive. Unless noted, % is set by controls: 0 for no effect and ±100 for the full control effect; potency is the fitted concentration of half-maximal effect.

SMILES | Pf growth 96h | AmpC inh no detg | AmpC inh detg | AMA1 RON2 block | Pf growth 48h | HCV inh
COc1cccc(C(=O)N2c3cc(C)ccc3C(C)(c3ccccc3)CC2(C)C)c1 (configuration not stated) | . | . | 19% | . | . | .
COc1cc(C(=O)Nc2ccc(S(=O)(=O)NC(C)C)cc2)cc(OC)c1OC | -2% | -8% | -9% | 8% | . | ?
Cc1ccc(Nc2ccc(-n3ccnc3)nn2)cc1C | 10µM* | -34% | ? | -6% | ? | -3%
c1ccc2c(c1)OCC(CNc1ncnc3sccc13)O2 (configuration not stated) | ? | -34% | -3% | 7% | -23% | 1µM*
CCC(CC)C(=O)Nc1nnc(SCc2cc(=O)c3ccccc3[nH]2)s1 | . | . | -5% | . | . | .
CS(=O)(=O)NNC(=O)c1cc2cc3ccccc3nc2s1 | 4.7µM* | -27% | -12% | 16% | 3% | 11%
Nc1nnc(-c2cn(-c3ccccc3)nc2-c2ccc(Cl)cc2)o1 | 4.7µM* | -36% | -17% | -7% | 3.7µM* | -22%
COc1cc(SC#N)ccc1N=Cc1c(C)[nH]n(-c2ccc(Cl)cc2)c1=O | 2.1µM* | -14% | ? | 5% | 2.1µM* | 12%
CC(=O)Nc1ccc(Sc2ncccc2C(=O)Nc2ccc(F)cc2)cn1 | 6.6µM* | -9% | 6% | -12% | 13µM* | ?
CC1CCN(c2ccc(NC(=O)c3cccnc3Cl)cc2)CC1 | 10µM* | 115% | 1% | -3% | 21% | -17%
O=[N+]([O-])c1ccc(Cl)cc1Sc1cccc2cccnc12 | -15% | -21% | 0% | -1% | -25% | -19%
CCCCN(CC)CCNC(=S)Nc1ccc2nc(N3CCN(C)CC3)cc(C)c2c1 | ? | 53% | 5% | 2% | 1.7µM* | 0.89µM*
COc1ccc2cc(C(=O)C3CCCN(C(=O)c4cccnc4)C3)ccc2c1 (configuration not stated) | 12µM* | 137% | 7% | -3% | 14% | ?
CCOC(=O)CCCCN(Cc1ccccc1F)S(=O)(=O)c1ccc(F)c(C(=O)Nc2cc(Cl)cc(Cl)c2)c1 | . | . | -4% | . | . | .
O=C(Cc1cccs1)N1CCCC(c2nc3c(nnn3Cc3ccccc3Cl)c(=O)[nH]2)C1 (configuration not stated) | 32% | 38% | 5% | -6% | 5.2µM* | 18%
Cc1cc(-c2nnc3sc(C4CCCCC4)nn23)n[nH]1 | ? | -19% | ? | -3% | . | 15%
Cc1cccc(C(=O)Nc2ccc(C(=O)OCc3cc(=O)n4c(C)csc4n3)cc2)c1 | . | . | -7% | . | . | .
CCOC(=O)c1oc2c(CN3CCN(C)CC3)c(O)ccc2c(=O)c1-c1ccccc1OC | 9.3µM* | -11% | ? | 0% | -3% | 1%
O=C(Nc1ccc(Cc2ccc(NC(=O)C3CC3)c(O)c2)cc1O)C1CC1 | 10µM* | -44% | 2% | 4% | 4% | -10%
O=c1ccc2[n+]([O-])c3ccc(O)cc3oc-2c1 | 4.7µM* | -31% | 0% | 3% | 1.9µM* | 12%
COc1ccc(S(=O)(=O)N2CCCCC2)cc1NC(=O)CCOc1cc(C)ccc1C | 12µM* | -22% | -1% | -2% | ? | ?
COc1ccc(N(C(=O)CNC(=O)c2cccs2)C(C(=O)NCC2CCCO2)c2ccc(OC)c(OC)c2)cc1 (configuration not stated) | ? | 84% | 3% | 9% | ? | 7%
COCCNC(=O)CCn1c(=O)c2cc(OC)c(OC)cc2n(CC(=O)Nc2ccc(Cl)cc2F)c1=O | . | . | -3% | . | . | .
CCOc1cc(CNCCSc2nnnn2C)cc(Br)c1OCc1ccc(F)cc1 | 10µM* | 173% | -14% | -10% | ? | ?
COc1ccc(CN2CCNC(=O)C2CC(=O)NC2CCCC2)c(OC)c1 (configuration not stated) | -11% | 30% | 0% | 24% | ? | -5%
SMILES | Pf growth 96h | AmpC inh no detg | AmpC inh detg | AMA1 RON2 block | Pf growth 48h | HCV inh
O=C(Nc1ccc(OCC(F)(F)C(F)F)cc1)c1ccncc1 | 2% | -9% | -9% | 2% | 15% | ?
Cc1cccc(CNC(=O)CCCN2C(=O)COc3ccc(C)cc32)c1 | . | . | -3% | . | . | .
CCN(c1ccccc1)S(=O)(=O)c1cc(Br)cc2c1N(C(=O)C1CC1)CC2 | . | . | -6% | . | . | .
O=C(CCS(=O)(=O)c1ccc(Br)cc1)NCc1ccc(F)cc1 | 10µM* | -5% | -7% | 6% | 41% | 17%
COc1ccc(-c2cc(=O)c3cc(O)ccc3o2)cc1 | 314% | -15% | 4% | -2% | 193% | 5.6µM*
O=C(NCc1cccnc1)/C(=C/c1ccccc1)NC(=O)c1ccccc1 | -3% | -5% | ? | 2% | 3% | 1%
O=C(NCCCCc1ccccc1)c1cccc(NC(=O)C2CCCC2)c1 | . | . | . | -1% | . | 8.9µM*
CC(C)OCCCN1C(=O)c2[nH]nc(-c3ccccc3O)c2C1c1ccccc1F (configuration not stated) | . | . | 16% | . | . | .
O=C(NCc1ccccc1Cl)c1ccc2c(c1)NC(=O)C(CS(=O)(=O)Cc1ccc(Cl)cc1)N2 (configuration not stated) | . | . | -3% | . | . | .
CC(NC(=O)Cn1c(=O)oc2cc(S(=O)(=O)NCc3ccccc3)ccc21)c1ccccc1 (configuration not stated) | . | . | 17% | . | . | .
CCOC(=O)c1ccc(NC(=O)Cn2c(=O)cc(C(F)(F)F)c3c(C)nn(C)c32)cc1 | . | . | 0% | . | . | .
O=C(Nc1ccccc1Oc1cccnc1)C1CCCN(Cc2ccc(F)cc2)C1 (configuration not stated) | 6% | 142% | 9% | -6% | ? | -10%
CCN(CC)c1ccc(/C=C/C(=O)c2cccnc2)cc1 | ? | -24% | 4% | 8% | 0.93µM* | -8%
COc1cc(O)c(C(CCN2CCCC2)c2ccc3c(c2)OCO3)c(OC)c1 (configuration not stated) | 2.9µM* | 9% | -6% | -26% | 2.9µM* | -12%
NS(=O)(=O)c1ccc(NC(=O)CN2C(=O)COc3ccc(Cl)cc32)cc1 | . | . | 15% | . | . | .
O=C(N/N=C/c1cn(-c2ccccc2)nc1-c1cccnc1)c1ccc(F)cc1 | ? | -34% | 3% | -3% | ? | ?

Assay outcomes (PubChem)
